Data on 19 compounds can be found in PubChem BioAssay (NCATS).

Records with an inconclusive call do not appear. Unmarked numbers belong to inactive results. Calls of active or inactive are those of the source. The call rests on the fitted dose curve; in most records, active means well fitted curve in the direction sought with a large enough effect; inconclusive means small, poorly fitted or top-dose-only effect, or another doubt; inactive means no such curve, though single readings can be large; an effect the other way counts as inactive or inconclusive.

Assay [1] deals with Rap guanine nucleotide exchange factor 3 (Homo sapiens) (UniProt O95398). Nature of the assay: Confirmatory qHTS for antagonist of cAMP-regulated guanine nucleotide exchange factor 3 (EPAC1) (AID 1645880). Further: nearly all actives have a fitted effect of over 55% in size. Further: potency means the concentration at half of the fitted maximal effect.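 On activity, negative = inhibition: plate controls were DMSO only for no effect and full effect of the ATA control for full effect.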 Conditions: EPAC1 Rap1B-BODIPY-GDP exchange, fluorescence; activity, negative = inhibition: at 115 µM (top of the series). A digest of the protocol: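 Nucleotide exchange uses 100 nM EPAC1, 250 nM RAP1B-BODIPY-GDP and 50 uM GDP, with compounds in a concentration-titration series. After 5 min at room temperature, fluorescence (480 nm ex/540 nm em) is read every 5 min for 30 min. Data are normalized to control ATA and DMSO.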
Chain of Rap guanine nucleotide exchange factor 3 (Homo sapiens) (O95398 whole entry, looked up): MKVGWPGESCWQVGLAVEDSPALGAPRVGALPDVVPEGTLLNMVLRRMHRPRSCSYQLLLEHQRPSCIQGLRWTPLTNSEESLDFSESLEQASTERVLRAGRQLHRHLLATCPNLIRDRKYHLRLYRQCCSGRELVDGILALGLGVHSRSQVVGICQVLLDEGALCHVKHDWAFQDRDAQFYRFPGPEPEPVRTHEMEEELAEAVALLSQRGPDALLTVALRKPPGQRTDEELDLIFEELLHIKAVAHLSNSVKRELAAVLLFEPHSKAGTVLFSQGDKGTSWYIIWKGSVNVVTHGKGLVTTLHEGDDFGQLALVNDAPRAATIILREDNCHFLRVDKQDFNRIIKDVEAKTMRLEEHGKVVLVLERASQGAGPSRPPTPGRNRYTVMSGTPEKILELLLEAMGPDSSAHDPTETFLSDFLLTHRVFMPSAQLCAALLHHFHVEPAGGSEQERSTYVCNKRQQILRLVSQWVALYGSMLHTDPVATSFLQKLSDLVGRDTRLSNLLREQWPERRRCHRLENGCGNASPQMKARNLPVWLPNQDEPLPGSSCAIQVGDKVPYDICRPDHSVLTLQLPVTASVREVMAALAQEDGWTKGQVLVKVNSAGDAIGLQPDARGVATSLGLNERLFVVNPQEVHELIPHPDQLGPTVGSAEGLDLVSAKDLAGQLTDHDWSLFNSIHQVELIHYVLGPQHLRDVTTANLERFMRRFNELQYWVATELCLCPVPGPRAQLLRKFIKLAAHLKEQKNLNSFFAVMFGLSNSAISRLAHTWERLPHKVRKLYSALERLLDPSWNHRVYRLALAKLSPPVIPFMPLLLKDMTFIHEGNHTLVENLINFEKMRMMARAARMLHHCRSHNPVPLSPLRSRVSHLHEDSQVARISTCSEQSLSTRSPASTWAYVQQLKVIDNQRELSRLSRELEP
In general terms: qHTS replaces the single test concentration by a dilution series.

Assay [2] has the same target. Nature of the assay: Confirmatory qHTS for agonist of cAMP-regulated guanine nucleotide exchange factor 3 (EPAC1) (AID 1645881).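 Further: EPAC1 catalysed release of BODIPY-GDP from Rap1B seen as fluorescence loss; 100% = effect of cAMP agonist control; nearly all actives have a fitted effect of over 75% in size.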
Assay [3] has as its target Rap guanine nucleotide exchange factor 4 (Homo sapiens) (UniProt Q8WZA2). Nature of the assay: Confirmatory qHTS for agonist of cAMP-regulated guanine nucleotide exchange factor 4 (EPAC2) (AID 1645884).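 Further: nucleotide exchange releases bodipy-GDP from Rap1 and this lowers its fluorescence; nearly all actives have a fitted effect of over 65% in size.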 Further: potency means the concentration at half of the fitted maximal effect. On activation: on the % scale 0 is the no-effect control and ±100 the full control effect.
The target is the same in assay [4]. The assay can be described thus: Confirmatory qHTS for antagonist of cAMP-regulated guanine nucleotide exchange factor 4 (EPAC2) (AID 1645885). Further: nearly all actives have a fitted effect of over 25% in size. Further: potency means the concentration at half of the fitted maximal effect.
The target in assay [5] is Rap guanine nucleotide exchange factor 3 (Homo sapiens) (UniProt O95398). The assay can be described thus: Counterscreen qHTS for agonist of cAMP-regulated guanine nucleotide exchange factor 3 (EPAC1) (AID 1645889). Further: % of control where 0% means no effect; nearly all actives have a fitted effect of over 40% in size. A digest of the protocol: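 Rap1B–BODIPY-GDP (250 nM) with 50 uM GDP; compounds pin-transferred to 9.74 nM–152 uM final (activator) or from 7.32 nM upwards (inhibitor). Fluorescence Ex/Em 480/540 nm read at 5 and 30 min, then after adding cAMP or buffer, at room temperature.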
On the technique in general: Counterscreens check selectivity or assay interference.

Chain of Rap guanine nucleotide exchange factor 4 (Homo sapiens) (Q8WZA2 whole entry, looked up): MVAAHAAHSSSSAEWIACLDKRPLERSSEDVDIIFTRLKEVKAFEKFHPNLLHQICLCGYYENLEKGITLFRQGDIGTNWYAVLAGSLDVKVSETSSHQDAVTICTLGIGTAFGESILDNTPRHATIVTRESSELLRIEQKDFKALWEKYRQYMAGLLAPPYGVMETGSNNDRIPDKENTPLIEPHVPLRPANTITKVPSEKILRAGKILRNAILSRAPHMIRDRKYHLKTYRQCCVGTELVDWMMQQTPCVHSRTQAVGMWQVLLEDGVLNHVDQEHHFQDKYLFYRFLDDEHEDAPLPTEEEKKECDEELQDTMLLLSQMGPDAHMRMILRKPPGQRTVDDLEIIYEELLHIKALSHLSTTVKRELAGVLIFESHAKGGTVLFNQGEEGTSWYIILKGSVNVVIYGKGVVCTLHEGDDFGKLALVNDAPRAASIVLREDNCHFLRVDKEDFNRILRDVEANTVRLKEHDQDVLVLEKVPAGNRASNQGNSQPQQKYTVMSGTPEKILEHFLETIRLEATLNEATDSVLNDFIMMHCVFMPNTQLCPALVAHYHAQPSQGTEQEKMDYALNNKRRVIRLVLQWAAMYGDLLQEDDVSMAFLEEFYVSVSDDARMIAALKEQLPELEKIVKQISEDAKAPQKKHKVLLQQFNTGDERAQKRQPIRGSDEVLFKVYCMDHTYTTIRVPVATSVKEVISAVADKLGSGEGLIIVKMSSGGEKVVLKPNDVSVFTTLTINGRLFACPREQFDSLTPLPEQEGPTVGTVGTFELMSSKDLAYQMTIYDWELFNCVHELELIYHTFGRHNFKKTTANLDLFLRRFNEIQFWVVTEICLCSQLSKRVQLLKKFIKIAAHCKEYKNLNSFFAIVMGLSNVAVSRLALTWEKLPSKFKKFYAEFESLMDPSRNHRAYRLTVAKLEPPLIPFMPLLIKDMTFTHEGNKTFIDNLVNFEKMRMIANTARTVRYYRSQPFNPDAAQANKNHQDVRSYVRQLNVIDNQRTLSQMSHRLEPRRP

Take `COc1cc(C(=O)NCC(=O)N/N=C(\C)Cc2ccccc2)cc(OC)c1OC`: the Potency entry in assay [1], in assay [2], in assay [3], in assay [4] and in assay [5] was “inactive” each time.
Consider `O=C1NC(=S)S/C1=C\C=C\c1ccc([N+](=O)[O-])o1`, for which the Potency in assay [1] was 8.49 µM (active). The Potency entry in assay [2], in assay [3], in assay [4] and in assay [5] was “inactive” in each case.
Turning to `COc1cc(NC(=O)c2ccnc(N)c2)cc(C(=O)Nc2cccc(C(F)(F)F)c2)c1`, the Potency in assay [1] was 42.6 µM (active). Further, the Potency entry in assay [2], in assay [3], in assay [4] and in assay [5] was “inactive” each time.
`CN1/C(=C/C=C/c2n(C)c3cc([N+](=O)[O-])c([N+](=O)[O-])cc3[n+]2C)C(C)(C)c2ccccc21`: the Potency is 30.1 µM (active) in assay [1] and 42.6 µM (active) in assay [4]. In addition, the Potency entry in assay [2], in assay [3] and in assay [5] was “inactive” in each case.
In the case of `O=S(=O)(Nc1nc2ccccc2nc1Nc1cccc(S(=O)(=O)N2CCCCC2)c1)c1ccccc1`, the Potency in assay [1] was 56.2 µM (active). The Potency entry in assay [2] and in assay [4] was “inactive” each time. Besides, the activation in assay [3] is 6.04% [at 17.1 µM, percent relative to cAMP agonist control]; in assay [5], 25.8% [at 30.8 µM].
`COc1cc2nc(N3CCNCC3)nc(N)c2cc1OC`: the Potency entry in assay [1], in assay [2] and in assay [5] was “inactive” in each case. Moreover, the Potency was 100 µM (active) in assay [3] and 67.5 µM (active) in assay [4].
`CC(C)CCn1c(Oc2ccc(Cl)cc2)nc2c1c(=O)n(C)c(=O)n2C`: the Potency result in assay [1], in assay [2], in assay [3] and in assay [5] was “inactive” each time. For the same compound, the Potency in assay [4] is 16.9 µM (active).
Take `Cc1nc2c(C(=O)NCCC3=CCCCC3)c[nH]n2c(=O)c1Cl`: the results for the Potency in assay [1] and in assay [4] were 75.7 µM (active) and 6.75 µM (active), respectively. Besides, the Potency result in assay [2], in assay [3] and in assay [5] was “inactive” throughout.
Regarding `C=CCN(CC=C)Cc1cc(=O)oc2cc(OC)c(Cl)cc12`, the Potency entry in assay [1], in assay [2] and in assay [4] was “inactive” throughout. For the same compound, the activation was 3.78% [at 17.1 µM, percent relative to cAMP agonist control] in assay [3] and 20.9% [at 30.8 µM] in assay [5].
For the compound `CCOc1ccc(/C=C2\SC(=S)N(NS(=O)(=O)c3ccc(C)cc3)C2=O)cc1OC`, the Potency in assay [1] is 56.2 µM (active). For the same compound, the Potency result in assay [2] and in assay [4] was “inactive” throughout. Also, the activation in assay [3] is 5.33% [at 17.1 µM, percent relative to cAMP agonist control]; in assay [5], -1.1% [at 30.8 µM].
`COC(=O)CSc1ncnc2scc(-c3ccccc3)c12`: the Potency entry in assay [1], in assay [2] and in assay [4] was “inactive” in each case. Further, the activation was -0.952% [at 17.1 µM, percent relative to cAMP agonist control] in assay [3] and 5.38% [at 30.8 µM] in assay [5].
Consider `Brc1ccc(N/N=C(/N=Nc2nn[nH]n2)c2ccccc2)cc1`, for which the Potency in assay [1] is 33.8 µM (active). Besides, the Potency entry in assay [2], in assay [3], in assay [4] and in assay [5] was “inactive” throughout.
Take `O=C(CSc1nnnn1-c1ccccc1)Nc1ccc(Cl)cn1`: the Potency entry in assay [1], in assay [2], in assay [3], in assay [4] and in assay [5] was “inactive” throughout.
On to `CC(C)Cn1c(SC(C)C(=O)NCC2CCCO2)nc2ccc(Cl)cc2c1=O` (stereo not given), for which the Potency entry in assay [1], in assay [2], in assay [3] and in assay [5] was “inactive” each time. The Potency in assay [4] was 5.36 µM (active).
Turning to `O=C(CSc1n[nH]c(-c2ccccc2)n1)c1ccc(O)c(O)c1`, the Potency in assay [1] is 42.6 µM (active). The Potency result in assay [2], in assay [3], in assay [4] and in assay [5] was “inactive” each time.
In the case of `O=C1/C(=C/c2ccc(O)c(O)c2)SC(=S)N1Nc1ccccc1`, in assay [1], the Potency is 16.9 µM (active). For the same compound, the Potency entry in assay [2], in assay [3], in assay [4] and in assay [5] was “inactive” in each case.
Consider `CCC(CC)C(=O)N1c2ccccc2C(C)(c2ccccc2)CC1(C)C` (stereo not given), for which the Potency entry in assay [1], in assay [2], in assay [3], in assay [4] and in assay [5] was “inactive” in each case.
As to `CCC(Sc1nncn1C)C(=O)Nc1nnc(-c2ccc(Cl)cc2)s1` (stereo not given), the Potency entry in assay [1], in assay [2] and in assay [4] was “inactive” throughout. The activation in assay [3] was 5.37% [at 17.1 µM, percent relative to cAMP agonist control]; in assay [5] it was -0.401% [at 30.8 µM].
As for `COc1cc(CCc2ccccc2)c(C(=O)O)c(O)c1C/C=C(/C)CCC=C(C)C`, the Potency in assay [1] was 42.6 µM (active); in assay [4], 75.7 µM (active). The Potency entry in assay [2], in assay [3] and in assay [5] was “inactive” each time.
